An excerpt weighted towards active compounds, which were near 1.3% of everything screened.
PKM2 act: increases activity of human pyruvate kinase M2. purified PKM2, Kinase-Glo ATP luminescence, activation; response scale: 0% is enzyme alone, no compound. Potency, µM (doses to about 57.5 µM), for the others: at the highest dose activation, hits mostly activators. P14618. actives 0.34% (n = 260,000); note: potency is the fitted concentration of half-maximal effect; % is set by controls: 0 for no effect and ±100 for the full control effect; nearly all actives have a fitted effect of over 55% in size
Target sequence (P14618 whole entry, looked up): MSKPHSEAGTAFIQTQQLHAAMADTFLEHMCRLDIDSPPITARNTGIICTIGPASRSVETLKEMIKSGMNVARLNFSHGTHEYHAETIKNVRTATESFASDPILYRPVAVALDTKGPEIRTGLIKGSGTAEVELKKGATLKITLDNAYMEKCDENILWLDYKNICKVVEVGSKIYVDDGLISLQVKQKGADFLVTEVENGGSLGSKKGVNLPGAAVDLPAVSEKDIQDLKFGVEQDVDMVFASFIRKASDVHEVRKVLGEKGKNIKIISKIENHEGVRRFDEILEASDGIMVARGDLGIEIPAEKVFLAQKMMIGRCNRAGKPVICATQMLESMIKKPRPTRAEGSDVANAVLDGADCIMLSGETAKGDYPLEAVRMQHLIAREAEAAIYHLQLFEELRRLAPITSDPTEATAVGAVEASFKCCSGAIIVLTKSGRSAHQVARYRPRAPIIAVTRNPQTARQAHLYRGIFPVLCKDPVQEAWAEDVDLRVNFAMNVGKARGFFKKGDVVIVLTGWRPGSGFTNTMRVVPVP
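ATP formation by purified human PK-M2, quantified via coupled luciferase luminescence after 1 h at room temperature with 0.1 mM ADP and 0.5 mM PEP final.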
BRCA1 expr up: increases BRCA1 expression; MCF7-BRCA1-FFLuc reporter, luminescence, 48 h; response scale: scaled: vehicle 0%, 10 µM genistein 100%; Potency, µM (top dose mostly 46.1 µM), inactives show top-dose activation, most hits filed as activators; actives 1.1% (n = 380,000); AID 624202; note: potency is the fitted concentration of half-maximal effect; nearly all actives have a fitted effect of over 80% in size
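Activators of BRCA1 expression were detected as increased firefly luciferase luminescence in engineered MCF7 cells after 48 h compound incubation. Signals were scaled to genistein 10 microM as full activation.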
IL-2 act: activators of IL-2; IL-2 activation reporter assay, cell-based qHTS; stimulated with anti-CD3/CD4/CD28 beads; in transgenic mouse T cells; activation, % (series mostly up to about 46 µM); actives 0.065% (n = 360,000); in the data active = activation above about 50%; inconclusive = mostly about 30% to 49%; note: 0% is about no effect
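Using fluorescent plate cytometry, EGFP and DsRed are detected in transgenic mouse T cells stimulated 18 h at 37 degrees C with antibody-coated beads after 60 min compound pretreatment.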
a7 integrin act: integrin-mediated muscular dystrophy alleviation activation; actives 0.064% (n = 350,000); alpha7betagal myoblasts, beta-gal FDG fluorescence, 48 h; Potency, µM (series often up to 38.3 µM), inactives show at the highest dose activation, usual class: activators;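 note: potency is the fitted concentration of half-maximal effect; 100% = response of the positive control SU9516; nearly all actives have a fitted effect of over 60% in size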
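Alpha7betagal+/- myoblasts (passage 13) were plated 16-24 hr, then exposed to compounds (1:260 dilution of DMSO stock) for 48 hours at 37C. After MPER lysis, β-galactosidase reporter activity was read as FDG fluorescence (ex 480/em 540) after 30 minutes.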
Apoferritin bind: binds horse apoferritin like a general anesthetic; apoferritin/1-aminoanthracene competitive binding, fluorescence; AID 485281; Potency, µM (top dose mostly 77.5 µM), inactives show at the top dose activity change, negative = displacement, usual class: inhibitors; actives 0.074% (n = 350,000); note: potency is the fitted concentration of half-maximal effect; % is set by controls: 0 for no effect and ±100 for the full control effect; nearly all actives have a fitted effect of over 20% in size
Target sequence (P02791 2-175 limits assumed): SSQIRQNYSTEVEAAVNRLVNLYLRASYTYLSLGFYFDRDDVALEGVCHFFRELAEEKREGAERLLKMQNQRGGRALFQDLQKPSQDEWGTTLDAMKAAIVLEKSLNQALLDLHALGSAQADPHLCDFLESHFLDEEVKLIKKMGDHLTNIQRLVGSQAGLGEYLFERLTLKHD
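Steps: apoferritin (10 uM) was premixed with half-saturated 1-AMA in PBS, compounds were pin-transferred, plates stood 10 min at room temperature, fluorescence was read at 380/535 nm, and curves were fitted with a Hill equation.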
An asterisk follows results filed as active; ? = inconclusive; · = not tested or not shown; [ ] = dose if it differs, or a comment. Unless noted, calls come from the whole dose curve; as a rule, active = well fitted curve in the direction sought with a large enough effect; inconclusive = small, poorly fitted or top-dose-only effect, or another doubt; inactive = no such curve, though single readings can be large; an effect the other way counts as inactive or inconclusive.

SMILES | PKM2 act | BRCA1 expr up | IL-2 act | a7 integrin act | Apoferritin bind
CN(c1ccc(C(=O)Nc2ccc3c(c2)OCCO3)cc1)S(C)(=O)=O | -18% | 24% | -3 | ? | -10%
CCNc1nc(N)c(C(=O)c2ccc(Cl)s2)s1 | -1% | 5µM* | -1 | -12% | -23%
COc1ccc(-c2cnc(C)o2)cc1S(=O)(=O)Nc1ccc(C)c(F)c1 | · | -31% | · | · | -10%
CCOc1ccc(N2C(=O)c3ccccc3C2O)cc1 (stereo not given) | -30% | 6.3µM* | 0 | 4% | -6%
CCOc1ccc(C(=O)N2CCN(c3cccc(C)c3C)CC2)cc1 | 14µM* | 3% | 0 | -28% | ?
O=C(Oc1ccccc1)N1CCCCC1 | · | 8% | -1 | 18% | ·
Oc1ccccc1C1C=C(c2ccc3c(c2)OCO3)NC(c2cccc(F)c2)N1 (stereo not given) | · | -4% | · | · | ·
O=C(c1ccccc1)c1cc2ccccc2o1 | 3% | 10µM* | 0 | 26% | ?
CCCNc1nc(Nc2ccc([N+](=O)[O-])cc2)nc(N2CCOCC2)n1 | · | -16% | · | · | ·
Cc1cc(C)c2c(=O)cc(C(=O)Nc3ccc(S(=O)(=O)Nc4onc(C)c4C)cc3)oc2c1 | · | · | · | · | -10%
Cc1occc1-c1nnc(SCCCC(=O)c2ccc(F)cc2)n1C | 25µM* | -2% | 0 | -11% | -22%
CCOc1cc(/C=C2/SC(=O)N(CC(=O)N3CCc4ccccc4C3)C2=O)ccc1OCC(=O)O | ? | 4% | 0 | 10% | -19%
CCN(CC)c1ccc(C=N/C(C#N)=C(\N)C#N)cc1 | 1% | 2.5µM* | 0 | -21% | ?
Cc1ccc(NC(=O)NC2CCCCC2)cc1Cl | -2% | 5µM* | 2 | 9% | -5%
CSCCOC(=O)c1[nH]c2c(c1C)C(=O)CC(c1ccco1)C2 (stereo not given) | 22µM* | -44% | -4 | -45% | -12%
CC(=O)c1cccc(NC(=O)c2cc3ccccn3n2)c1 | -4% | 2.5µM* | -3 | 10% | -10%
CCOc1ccc(-c2nnc(SCC(=O)Nc3cc(C)ccc3OC)o2)cc1 | · | 9% | · | · | -5%
Cc1ccccc1OCC1Cc2c(nc(N)c(C#N)c2N)O1 (stereo not given) | -3% | 6.3µM* | 2 | -16% | -9%
Cc1ccc(NC(=O)C2CCN(C(=O)NC3CCCCC3)CC2)cc1Cl | 3% | -1% | 1 | -1% | -15%
COc1ccc(CNC(=O)Cn2cccc2C(=O)c2ccccc2C)cc1 | · | 9% | 1 | 1% | -22%
O=C(c1ccc(Br)cc1)N1CCC(C(=O)N2CCN(c3ccccc3)CC2)CC1 | -20% | -7% | -1 | -39% | -9%
COc1cc(/C=C/c2nc3ccccc3c(=O)[nH]2)cc(OC)c1OC | · | -7% | -3 | -30% | 5%
O=C(c1ccc(CN2CCOCC2)cc1)N1CCN(c2cccc(Cl)c2)CC1 | -2% | -15% | -1 | -3% | -12%
NC(=O)c1c(NC(=O)c2ccccc2)sc2c1CCN(Cc1ccccc1)C2 | 2% | 17% | 317* | -9% | 43%
CNc1cc[n+](C)c2ccccc12 | · | 0% | · | · | ·
SMILES | PKM2 act | BRCA1 expr up | IL-2 act | a7 integrin act | Apoferritin bind
COc1ccc(-c2nnc(C3CCN(S(=O)(=O)c4cccc(Cl)c4)CC3)o2)cc1 | · | · | · | · | 42%
COc1cccc(NC(=O)Nc2ccc3c(c2)OCO3)c1 | -9% | 2.8µM* | -2 | 2% | -6%
Cc1ccc(C(C)C)c(OCCCn2c(=O)oc3ccc(C)cc32)c1 | · | · | · | · | 57%
COc1cc(NC(=O)c2ccc(-c3nc(CSc4ccccc4)c(C)o3)cc2)cc(OC)c1 | · | · | · | · | 56%
CN(C)c1ccc(N=Nc2ccnc3ccccc23)cc1 | · | 17% | · | · | ·
O=C(C[n+]1ccccc1Br)c1ccc2c(c1)CCCC2 | · | 21% | · | · | ·
CCc1ccc(OCC2c3cc(OC)c(OC)cc3CCN2C(=O)Cc2ccc(OC)c(OC)c2)cc1 (stereo not given) | · | -51% | · | · | 76%
N#CCC(=O)N/N=C\c1ccc(OC/C=C/c2ccccc2)cc1 | 2% | 5µM* | 0 | 5% | ?
Cc1cc(NC(=O)/C=C/c2ccccc2)no1 | -1% | ? | -3 | -17% | -14%
NS(=O)(=O)c1cccnc1Nc1ccc(Cl)c(Cl)c1 | -2% | -14% | 0 | -16% | 8.9µM*
CCc1ccccc1NNC(=O)c1sccc1Cl | · | 0% | · | · | ·
Cc1cc(NC(=O)c2cc(C(C)C)on2)no1 | 4% | 11µM* | 0 | 6% | 5%
CC1CCc2c(sc3nn[nH]c(=O)c23)C1 (stereo not given) | 1% | 29% | 1 | -8% | 25µM*
O=C(Nc1ccc(Cl)cc1Cl)c1cnn2c1NC(=C1CC1)C=C2C(F)F | · | 2% | · | · | ·
Cc1ccc(C(=O)Nc2ccc(N3CCOCC3)cc2)cc1 | -33% | 8.9µM* | -2 | 15% | -16%
Cc1ccc(C(=O)Nc2ccc(N3CCCC3)cc2)cc1 | 2% | 49% | 3 | -8% | 0%
COc1ccc(CCNC(=O)C(C)n2nc(C)c3sc4ccccc4c3c2=O)cc1OC (stereo not given) | · | · | · | · | 55%
C=CC[C@@H]1C=C[C@H](O/N=C(\C)CCN2CCCc3nc(C)c(C)cc32)[C@H](CO)O1 | · | · | · | · | 28%[15.3 µM]
COc1ccccc1CNC(=O)CSc1ccsc1[N+](=O)[O-] | -2% | 13µM* | 0 | -12% | -17%
CCc1nnc(NC(=O)c2ccc(NC(=O)C(C)C)cc2)s1 | 0% | 11µM* | 0 | 23% | -2%
CC(C)c1ccc(CNc2ccc3c(c2)ncn3C)cc1 | · | 98% | -3 | -34% | -2%
O=C(Nc1ccc2nn(-c3ccccc3)nc2c1)c1cccs1 | -13% | 4.5µM* | -1 | 11% | 42%
CNc1c([N+](=O)[O-])cnn1-c1ccc(Cl)cc1Cl | 11µM* | -21% | -2 | -1% | -13%
COc1ccc(C2=NN3C(C2)c2ccccc2OC3c2cccs2)cc1 (stereo not given) | 1% | 10µM* | -1 | -14% | ?
CCc1cc2c(cc3c(=O)n(CCCC(=O)NCc4ccccc4Cl)nc(CC)n32)s1 | · | · | · | · | -11%
SMILES | PKM2 act | BRCA1 expr up | IL-2 act | a7 integrin act | Apoferritin bind
COc1cc(O)c2c(=O)c(-c3ccc(O[C@@H]4O[C@H](CO)[C@@H](O)[C@H](O)[C@H]4O)cc3)coc2c1 | · | 2µM* | 9 | -1% | 1%
CC(C)N(C(=O)COC(=O)c1ccc(Cl)c(S(N)(=O)=O)c1)C(C)C | 22% | 6% | -7 | 5% | -14%
COCCNC(=O)c1ccc2c3n(nc2c1)-c1ccc(Cl)cc1CO3 | -8% | ? | 0 | -18% | -3%
O=C(COc1ccc(Br)cc1Br)NC(=O)NC1CCCC1 | -9% | 11µM* | 0 | -48% | -1%
S=C(Nc1ccc2c(c1)OCCO2)Nc1ccccc1Cl | -7% | 64% | 0 | 2% | -10%
Cn1/c(=N/NC(=O)c2ccccc2Br)sc2ccccc21 | 1% | 10µM* | 0 | 32% | -13%
Cn1c(CSc2nnc(SCc3ccccc3)s2)nc2ccccc21 | 18µM* | 0% | 1 | 13%[7.66 µM] | ?

Screens as filed in PubChem.
